# Experimental data: the supplement of paper PMC8371130
# Counter-ions that a name gives are not always drawn.
# Tested on: HL-1
# Experiment: relative cell viability (CellTiter-Glo) vs DMSO control (% of DMSO control); higher = more viable cells
# Details: oxygen condition: normoxia 72 h; 1000 nM
# Outline: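 Viability of HL-1 mouse atrial cardiomyocytes was assessed by CellTiter-Glo luminescence and normalised to vehicle-treated control cells. Cells were plated in 384-well plates at 1000 cells per well with compounds at 40, 200, 1000 or 5000 nM in 0.01% DMSO, and one day later were placed at 1% O2 for 48 h, then reoxygenated for 24 h, or kept in normoxia for the same duration.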
row,Compound,relative cell viability
1,N.N.[Cl][Pt][Cl] [Cisplatin],89.5
2,CCN(C)C(=O)Oc1cccc([C@H](C)N(C)C)c1 [Rivastigmine tartrate],108
3,C[C@@H]1O[C@@H](O[C@H]2C[C@@H](O)[C@]3(CO)[C@H]4[C@H](O)C[C@]5(C)[C@@H](C6=CC(=O)OC6)CC[C@]5(O)[C@@H]4CC[C@]3(O)C2)[C@H](O)[C@H](O)[C@H]1O [Ouabain],98.8
4,OC(c1ccccc1)(c1ccccc1)C1CCNCC1 [Azacyclonol],104
5,CCC1(c2cccc(O)c2)CCCCN(C)C1 (centres undefined) [Meptazinol HCl],102
6,CNC(=O)Oc1ccc2c(c1)[C@]1(C)CCN(C)[C@@H]1N2C [Physostigmine Salicylate],64.7
7,CN1[C@@H]2CC[C@H]1C[C@@H](OC(=O)[C@H](CO)c1ccccc1)C2 [Hyoscyamine],114
8,C[C@]12CC[C@H](O)CC1=CC[C@@H]1[C@@H]2CC[C@]2(C)C(=O)CC[C@@H]12 [Dehydroepiandrosterone],93.8
9,CC(=O)O[C@H]1C[C@@H]2CC[C@@H]3[C@H](CC[C@@]4(C)[C@H]3C[C@H]([N+]3(C)CCCCC3)[C@@H]4OC(C)=O)[C@@]2(C)C[C@@H]1[N+]1(C)CCCCC1 [Pancuronium],108
10,CN(C)C(=O)Oc1ccc[n+](C)c1 [Pyridostigmine Bromide],95.5
11,CN1c2ccccc2C(NCCCCCCC(=O)O)c2ccc(Cl)cc2S1(=O)=O (centres undefined) [Tianeptine sodium],104
12,CCCN1C[C@H](CSC)C[C@@H]2c3cccc4[nH]cc(c34)C[C@H]21 [Pergolide mesylate],110
13,O=C(O)c1nn(Cc2ccc(Cl)cc2Cl)c2ccccc12 [Lonidamine],122
14,C#C[C@]1(O)C=C[C@H]2[C@@H]3CCC4=CC(=O)CC[C@@H]4[C@H]3CC[C@@]21CC [Gestodene],105
15,Cc1cccc([C@H](C)c2c[nH]cn2)c1C [Dexmedetomidine HCl],98.5
16,C[N+](C)(C)CCCCCCCCCC[N+](C)(C)C [Decamethonium bromide],106
17,O=P1(N(CCCl)CCCl)NCCCO1 (centres undefined) [Cyclophosphamide monohydrate],106
18,CN1C(=O)COc2c(C(=O)NC3CN4CCC3CC4)cc(Cl)cc21 (centres undefined) [Azasetron HCl],110
19,Cc1cccc(C)c1NC1=NCCCS1 [Xylazine HCl],102
20,CC[C@@H](C(N)=O)N1CCCC1=O [Levetiracetam],116
21,O=C(O[C@H]1C[N+]2(CCCOc3ccccc3)CCC1CC2)C(O)(c1cccs1)c1cccs1 [Aclidinium Bromide],106
22,CC[N+]1(C)CCCC(OC(=O)C(O)(c2ccccc2)c2ccccc2)C1 (centres undefined) [Pipenzolate Bromide],101
23,C[C@]12C/C(=C/O)C(=O)C[C@@H]1CC[C@@H]1[C@@H]2CC[C@@]2(C)[C@H]1CC[C@]2(C)O [Oxymetholone],105
24,O=c1[nH]c2ccccc2n1CCCN1CCC(n2c(=O)[nH]c3cc(Cl)ccc32)CC1 [Domperidone],101
25,CC[C@@]1(O)C(=O)OCc2c1cc1n(c2=O)Cc2cc3ccccc3nc2-1 [Camptothecin],89.7
26,Cc1cccc([C@H](C)c2c[nH]cn2)c1C [Dexmedetomidine],118
27,COc1ccc(C(=O)N2CCCC2=O)cc1 [Aniracetam],111

# Same assay, conditions: oxygen condition: normoxia 72 h; 5000 nM
row,Compound,relative cell viability
1,N.N.[Cl][Pt][Cl] [Cisplatin],110
2,CCN(C)C(=O)Oc1cccc([C@H](C)N(C)C)c1 [Rivastigmine tartrate],105
3,C[C@@H]1O[C@@H](O[C@H]2C[C@@H](O)[C@]3(CO)[C@H]4[C@H](O)C[C@]5(C)[C@@H](C6=CC(=O)OC6)CC[C@]5(O)[C@@H]4CC[C@]3(O)C2)[C@H](O)[C@H](O)[C@H]1O [Ouabain],124
4,OC(c1ccccc1)(c1ccccc1)C1CCNCC1 [Azacyclonol],115
5,CCC1(c2cccc(O)c2)CCCCN(C)C1 (centres undefined) [Meptazinol HCl],108
6,CNC(=O)Oc1ccc2c(c1)[C@]1(C)CCN(C)[C@@H]1N2C [Physostigmine Salicylate],48.8
7,CN1[C@@H]2CC[C@H]1C[C@@H](OC(=O)[C@H](CO)c1ccccc1)C2 [Hyoscyamine],116
8,C[C@]12CC[C@H](O)CC1=CC[C@@H]1[C@@H]2CC[C@]2(C)C(=O)CC[C@@H]12 [Dehydroepiandrosterone],111
9,CC(=O)O[C@H]1C[C@@H]2CC[C@@H]3[C@H](CC[C@@]4(C)[C@H]3C[C@H]([N+]3(C)CCCCC3)[C@@H]4OC(C)=O)[C@@]2(C)C[C@@H]1[N+]1(C)CCCCC1 [Pancuronium],101
10,CN(C)C(=O)Oc1ccc[n+](C)c1 [Pyridostigmine Bromide],100
11,CN1c2ccccc2C(NCCCCCCC(=O)O)c2ccc(Cl)cc2S1(=O)=O (centres undefined) [Tianeptine sodium],110
12,CCCN1C[C@H](CSC)C[C@@H]2c3cccc4[nH]cc(c34)C[C@H]21 [Pergolide mesylate],120
13,O=C(O)c1nn(Cc2ccc(Cl)cc2Cl)c2ccccc12 [Lonidamine],112
14,C#C[C@]1(O)C=C[C@H]2[C@@H]3CCC4=CC(=O)CC[C@@H]4[C@H]3CC[C@@]21CC [Gestodene],106
15,Cc1cccc([C@H](C)c2c[nH]cn2)c1C [Dexmedetomidine HCl],99.5
16,C[N+](C)(C)CCCCCCCCCC[N+](C)(C)C [Decamethonium bromide],117
17,O=P1(N(CCCl)CCCl)NCCCO1 (centres undefined) [Cyclophosphamide monohydrate],111
18,CN1C(=O)COc2c(C(=O)NC3CN4CCC3CC4)cc(Cl)cc21 (centres undefined) [Azasetron HCl],107
19,Cc1cccc(C)c1NC1=NCCCS1 [Xylazine HCl],105
20,CC[C@@H](C(N)=O)N1CCCC1=O [Levetiracetam],117
21,O=C(O[C@H]1C[N+]2(CCCOc3ccccc3)CCC1CC2)C(O)(c1cccs1)c1cccs1 [Aclidinium Bromide],121
22,CC[N+]1(C)CCCC(OC(=O)C(O)(c2ccccc2)c2ccccc2)C1 (centres undefined) [Pipenzolate Bromide],116
23,C[C@]12C/C(=C/O)C(=O)C[C@@H]1CC[C@@H]1[C@@H]2CC[C@@]2(C)[C@H]1CC[C@]2(C)O [Oxymetholone],115
24,O=c1[nH]c2ccccc2n1CCCN1CCC(n2c(=O)[nH]c3cc(Cl)ccc32)CC1 [Domperidone],113
25,CC[C@@]1(O)C(=O)OCc2c1cc1n(c2=O)Cc2cc3ccccc3nc2-1 [Camptothecin],35.6
26,Cc1cccc([C@H](C)c2c[nH]cn2)c1C [Dexmedetomidine],116
27,COc1ccc(C(=O)N2CCCC2=O)cc1 [Aniracetam],116
